# Measurements published in PubChem BioAssay (NCATS).
# Where “and” joins values, the source holds several entries; their conditions need not be identical. Equal values may be shown once. Inconclusive results are not listed. Where a call stands in place of a potency, no number is given. Unmarked numbers belong to inactive results. Calls of active or inactive are those of the source. Calls come from the whole dose curve; as a rule, active = well fitted inhibition curve with a large enough effect; inconclusive = small, poorly fitted or top-dose-only effect; inactive = flat fitted curve, though single readings scatter.
# Target: Calcium and integrin-binding protein 1 (Homo sapiens) (UniProt Q99828)
# Experiment: Primary qHTS for Identification of Calcium Integrin Binding Protein 1 (CIB1) Competitor (AID 1508620);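 note: GST tagged CIB1 binding a fluorescein labelled alphaIIb integrin peptide tracer; top concentration of the series differs between compounds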
# Details: CIB1-GST / FITC-alphaIIb peptide fluorescence polarization; series mostly up to 114 µM
# How it was run: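 CIB1-GST (1 uM final) and compound incubated 15 min at room temperature before adding FITC-alphaIIb peptide tracer (100 nM final). Competition for binding read by fluorescence polarization (ex 480, em 540) after another 15 min at room temperature.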
# Sequence of Calcium and integrin-binding protein 1 (Homo sapiens) (Q99828 whole entry, looked up): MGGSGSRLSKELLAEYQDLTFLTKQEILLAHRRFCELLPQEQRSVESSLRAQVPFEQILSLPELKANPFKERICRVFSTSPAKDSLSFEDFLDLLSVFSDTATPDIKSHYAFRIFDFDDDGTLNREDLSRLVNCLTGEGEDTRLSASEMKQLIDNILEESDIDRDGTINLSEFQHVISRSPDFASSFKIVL
row,SMILES,Potency
1,C=C[C@H]1[C@H](O[C@@H]2O[C@H](CO)[C@@H](O)[C@H](O)[C@H]2O)OC=C(C(=O)OC)[C@H]1CCOC(=O)c1cc(O)c(O)c(O)c1,inactive
2,CO[C@H]1/C=C\O[C@@]2(C)Oc3c(C)c(O)c4c(O)c(c5c(nc6cc(C)ccn65)c4c3C2=O)NC(=O)/C(C)=C\C=C/[C@H](C)[C@H](O)[C@@H](C)[C@@H](O)[C@@H](C)[C@H](OC(C)=O)[C@@H]1C,inactive
3,CC1=C(CCC(C)O[C@@H]2O[C@H](CO)[C@@H](O)[C@H](O)[C@H]2O)C(C)(C)CCC1=O (some centres not stated),inactive
4,O=C(N/N=C/c1ccc(O)c(O)c1)c1cc2ccccc2cc1O,inactive
5,CCC(C)C(=O)OC1CC(O)C23C4OCC5(C(O)CC2C1(C)C(O)O4)C3C(=O)C(O)C1(C)C(O)(c2ccoc2)CC2OC251 (configuration not stated),inactive
6,CC1(C)CC[C@]2(C(=O)O[C@@H]3O[C@H](CO)[C@@H](O)[C@H](O)[C@H]3O)CC[C@]3(C)C(=CCC4[C@@]5(C)C[C@@H](O)[C@H](O)[C@@](C)(CO)C5CC[C@]43C)C2[C@@H]1O (some centres not stated),inactive
7,C[C@H](NC(=O)CCc1nc2ccccc2c(=O)[nH]1)c1ccccc1,inactive
8,CCCCc1nc2cc(/C=C/C(=O)NO)ccc2n1CCN(CC)CC,inactive
9,C[C@@]12CC[C@@H]3[C@@](CC[C@H]4[C@@]3(C)CCC[C@@]4(C)C(=O)O)(CC1=O)C2,inactive
10,CC1=CC(=O)C2(OC3OC(C)C(O)C(OC(=O)/C=C/c4ccccc4)C3O)C=COC(OC3OC(CO)C(O)C(O)C3O)C12 (configuration not stated),inactive
11,Cc1nc([C@](C)(O)CO)sc1-c1cnc(N)c(O[C@H](C)c2cc(F)ccc2-n2nccn2)c1,inactive
12,C=C1C(=O)O[C@@H]2/C=C(\C)C(=O)/C=C/[C@](C)(O)C[C@@H](OC(=O)C(C)C)[C@@H]12,inactive
13,COc1cc2c(cc1OC)N1C(=O)C[C@]34C=CCN5CC[C@@H]2[C@@H](CC3)[C@]514,inactive
14,CC(O)(CC(=O)O)CC(=O)OCc1ccc(O[C@@H]2O[C@H](CO)[C@@H](O)[C@H](O)[C@H]2O)cc1 (some centres not stated),inactive
15,CC1(C)[C@@H](O)CC[C@]2(C)[C@H]3CC=C4[C@@H]5C[C@](C)(C(=O)O)CC[C@]5(C)CC[C@@]4(C)[C@]3(C)CC[C@@H]12,inactive

# System: not listed separately
# Experiment: Primary qHTS for inhibitors of nuclear receptor binding SET domain protein 2 (NSD2) in an isogenic RCH-ACV NSD2 p.E1099K mutant (9B) (AID 1645876); note: nearly all actives have a fitted effect of over 70% in size; note: potency is the fitted concentration of half-maximal effect
# Details: RCH-ACV (leukaemia line) NSD2 E1099K (9B) viability, CellTiter-Glo, 72 h; series mostly up to 44.9 µM
SMILES,Potency,"activity change, negative = viability loss"
CC1=C(C(=O)OCc2ccccc2)C(c2ccc(-c3ccccc3)cc2)NC(=O)N1CCCCCC(=O)O (configuration not stated),inactive,
C=C1C(=O)OC2C1CCC(=C)C1CC(OC(C)=O)C(=C)C12 (configuration not stated),10.3 µM (active),
OC[C@H]1O[C@@H](OC[C@H]2O[C@@H](OC/C=C/c3ccccc3)[C@H](O)[C@@H](O)[C@@H]2O)[C@@H](O)[C@@H]1O,inactive,
CC(C)=CCC(O)/C(C)=C/CO[C@@H]1O[C@H](CO)[C@@H](O)[C@H](O)[C@H]1O (some centres not stated),inactive,
C=C[C@H]1[C@H](O[C@@H]2O[C@H](CO)[C@@H](O)[C@H](O)[C@H]2O)OC=C(C(=O)OC)[C@H]1C/C=C(/C=O)[C@@H]1C(C(=O)OC)=CO[C@@H](O[C@@H]2O[C@H](CO)[C@@H](O)[C@H](O)[C@H]2O)[C@@H]1C=C,inactive,
CC1CCC2(CO)C(C(=O)O)=CCCC2C1(C)CCc1ccoc1 (configuration not stated),inactive,
Cc1cc(O)c(-c2ccc([C@@H](C)CN(C)C)cc2)c2c1[nH]c(=O)c1sccc12,0.0742 µM (active),
CC1CC[C@]2(C(=O)O)CC[C@]3(C(=O)O)C(=CCC4[C@@]5(C)CC[C@H](OC6OC(C)C(O)C(OC7OC(CO)C(O)C(O)C7O)C6O)C(C)(C)C5CC[C@]43C)C2C1C (some centres not stated),inactive,
CN(C)C/C=C/C(=O)Nc1cccc(C(=O)Nc2cccc(Nc3ncc(Cl)c(-c4c[nH]c5ccccc45)n3)c2)c1,64.9 nM (active) and 148 nM (active),
Cc1cc(=O)oc2c(C=O)c(O)ccc12,18.3 µM (active),
CC/C=C\CCO[C@@H]1O[C@H](CO)[C@@H](O)[C@H](O)[C@H]1O,inactive,
O=C(/C=C/c1ccccc1)OC[C@]12O[C@H]1[C@@H](O)[C@@H]1C=CO[C@@H](O[C@@H]3O[C@H](CO)[C@@H](O)[C@H](O)[C@H]3O)[C@@H]12,inactive,
Cc1ccc([N+](=O)[O-])cc1S(=O)(=O)N(C)/N=C/c1cnc2ccc(Br)cn12,12.9 nM (active) and 93.4 nM (active),
CC(C)=CCC[C@](C)(O[C@@H]1O[C@H](CO[C@@H]2O[C@H](CO)[C@@H](O)[C@H](O)[C@H]2O)[C@@H](O)[C@H](O)[C@H]1O)C1CC[C@]2(C)[C@@H]1[C@H](O)CC1[C@@]3(C)CC[C@H](O[C@@H]4O[C@H](CO)[C@@H](O)[C@H](O)[C@H]4O[C@@H]4O[C@H](CO)[C@@H](O)[C@H](O)[C@H]4O)C(C)(C)[C@@H]3CC[C@]12C (some centres not stated),,-10.6% [at 9.23 µM]
C=C1C(=O)OC2/C=C(\CO)CC/C=C(\C=O)CC(OC(=O)CC(C)C)C12 (configuration not stated),4.01 µM (active),
COC(=O)C1=CO[C@@H](O[C@@H]2O[C@H](CO[C@@H]3O[C@H](COC(=O)/C=C/c4cc(OC)c(O)c(OC)c4)[C@@H](O)[C@H](O)[C@H]3O)[C@@H](O)[C@H](O)[C@H]2O)[C@@H]2C(CO)=CC[C@H]12,inactive,

SMILES,Potency,"activity change, negative = viability loss"
C=C(C(=O)O)C1CC(O)C2(C)CCCC(=C)C2C1 (configuration not stated),inactive,
CC(C)=CCC[C@](C)(O)[C@H]1CC[C@]2(C)[C@@H]1[C@H](O)CC1[C@@]3(C)CC[C@H](O)C(C)(C)[C@@H]3[C@@H](O[C@@H]3O[C@H](CO)[C@@H](O)[C@H](O)[C@H]3O[C@@H]3O[C@H](CO)[C@@H](O)[C@H](O)[C@H]3O)C[C@]12C (some centres not stated),inactive,
C=C[C@H]1[C@H](O[C@@H]2O[C@H](CO)[C@@H](O)[C@H](O)[C@H]2O)OC=C(C(=O)OC)[C@H]1CCOC(=O)c1cc(O)c(O)c(O)c1,inactive,
CC1=C(CCC(C)O[C@@H]2O[C@H](CO)[C@@H](O)[C@H](O)[C@H]2O)C(C)(C)CCC1=O (some centres not stated),inactive,
O=C(N/N=C/c1ccc(O)c(O)c1)c1cc2ccccc2cc1O,6.82 µM (active),
CCC(C)C(=O)OC1CC(O)C23C4OCC5(C(O)CC2C1(C)C(O)O4)C3C(=O)C(O)C1(C)C(O)(c2ccoc2)CC2OC251 (configuration not stated),0.136 µM (active),
CC1(C)CC[C@]2(C(=O)O[C@@H]3O[C@H](CO)[C@@H](O)[C@H](O)[C@H]3O)CC[C@]3(C)C(=CCC4[C@@]5(C)C[C@@H](O)[C@H](O)[C@@](C)(CO)C5CC[C@]43C)C2[C@@H]1O (some centres not stated),inactive,
C[C@H](NC(=O)CCc1nc2ccccc2c(=O)[nH]1)c1ccccc1,inactive,
CCCCc1nc2cc(/C=C/C(=O)NO)ccc2n1CCN(CC)CC,258 nM (active) and 590 nM (active),
C[C@@]12CC[C@@H]3[C@@](CC[C@H]4[C@@]3(C)CCC[C@@]4(C)C(=O)O)(CC1=O)C2,inactive,
CC1=CC(=O)C2(OC3OC(C)C(O)C(OC(=O)/C=C/c4ccccc4)C3O)C=COC(OC3OC(CO)C(O)C(O)C3O)C12 (configuration not stated),inactive,
Cc1nc([C@](C)(O)CO)sc1-c1cnc(N)c(O[C@H](C)c2cc(F)ccc2-n2nccn2)c1,8.33 µM (active),
C=C1C(=O)O[C@@H]2/C=C(\C)C(=O)/C=C/[C@](C)(O)C[C@@H](OC(=O)C(C)C)[C@@H]12,0.401 µM (active),
COc1cc2c(cc1OC)N1C(=O)C[C@]34C=CCN5CC[C@@H]2[C@@H](CC3)[C@]514,inactive,
CC(O)(CC(=O)O)CC(=O)OCc1ccc(O[C@@H]2O[C@H](CO)[C@@H](O)[C@H](O)[C@H]2O)cc1 (some centres not stated),inactive,
CC1(C)[C@@H](O)CC[C@]2(C)[C@H]3CC=C4[C@@H]5C[C@](C)(C(=O)O)CC[C@]5(C)CC[C@@]4(C)[C@]3(C)CC[C@@H]12,inactive,
